Here are results for 40 compounds from PubChem BioAssay (NCATS).

Activity calls are given as the source filed them. Entries that show only a call come without a potency. Calls come from the whole dose curve; as a rule, active = well fitted activation curve with a large enough effect; inconclusive = small, poorly fitted or top-dose-only effect; inactive = no such curve, though single readings can be large or run the other way.
Potency is the fitted concentration of half-maximal effect.

The target of this assay is Cytochrome P450 3A4 (Homo sapiens) (UniProt P08684). In words: qHTS Assay for Activators of Cytochrome P450 3A4 (AID 885). Note: nearly all actives have a fitted effect of over 65% in size. As to conditions: recombinant CYP3A4, Luciferin-PPXE luminescence, 60 min; series mostly up to 57.1 µM. The method, then: NIH Molecular Libraries Screening Centers Network [MLSCN]
Sequence of Cytochrome P450 3A4 (Homo sapiens) (P08684 whole entry, looked up): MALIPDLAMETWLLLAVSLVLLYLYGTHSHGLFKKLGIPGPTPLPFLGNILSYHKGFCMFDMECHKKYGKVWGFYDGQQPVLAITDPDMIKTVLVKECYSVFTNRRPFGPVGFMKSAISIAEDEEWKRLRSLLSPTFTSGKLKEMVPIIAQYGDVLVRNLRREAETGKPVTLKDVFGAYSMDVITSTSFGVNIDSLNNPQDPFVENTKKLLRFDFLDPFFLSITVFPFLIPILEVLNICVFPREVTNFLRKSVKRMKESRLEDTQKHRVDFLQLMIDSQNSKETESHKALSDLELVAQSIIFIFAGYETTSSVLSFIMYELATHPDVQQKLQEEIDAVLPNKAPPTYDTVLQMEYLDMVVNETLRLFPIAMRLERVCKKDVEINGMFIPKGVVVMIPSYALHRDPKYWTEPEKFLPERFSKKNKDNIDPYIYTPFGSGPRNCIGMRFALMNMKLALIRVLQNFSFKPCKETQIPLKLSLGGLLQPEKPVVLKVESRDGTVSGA
NIH Chemical Genomics Center [NCGC]
The P450 gene superfamily is involved in the metabolism and clearance of xenobiotics. This assay used human CYP3A4 to measure the dealkylation of luciferin-6' phenylpiperazinylyl (Luciferin-PPXE; […]) to luciferin. The luciferin is then measured by luminescence after the addition of a luciferase detection reagent. Luciferin-PPXE concentration in the assay was equal to its KM for CYP3A4. Inhibitors and some substrates limit the production of luciferin, and decrease measured luminescence; activators increase the production of luciferin and luminescence.
NCGC Assay Protocol Summary:
Two uL of enzyme and substrate mix (final concentrations: 20nM CYP3A4, 25uM Luciferin-PPXE, 200mM KPO4) were dispensed into a white, solid bottom 1536-well microtiter plate. 23nL of compound was transferred by a pin tool. The plate was incubated at RT for 10 min. Two uL of an NADPH regeneration solution (Promega supplied reagent) was dispensed and the reaction was allowed to continue for 60 min at RT. Then the reaction was stopped by reconstituted luciferin detection buffer. After another 20 min of incubation the plate was read on the ViewLux (Perkin Elmer) at 60 sec exposure and 2x2 binning. This protocol was carried out with Promega-Glo reagents and further information can be found at http://www.promega.com/tbs/tb325/tb325.pdf. Data were normalized to the to AC100 inhibition (57 uM ketoconazole).
Keywords: P450, CYP2D6, Luciferase, MLSMR, MLSCN, NIH Roadmap, qHTS, NCGC
A general note: Quantitative high-throughput screening tests each substance at several concentrations.
With `COCCN(CCOC)c1nc(C)nc2c1nc(-c1ccccc1)n2CCN1CCCC1`, the Potency result is “inactive”.

In the case of `CCCCNc1nc(C)nc2c1nc(C)n2CCC`, the Potency entry is “inactive”. As for `Cc1cnc(CNc2ncncc2-c2ccccc2C#N)cn1`, the Potency entry was “inactive”.

On to `Cc1ccccc1-c1cncnc1N(C)Cc1ccco1`, for which the Potency entry was “inactive”.

Consider `COC(=O)N1CCC2(CC1)CN(C(c1ccccc1)c1ccccc1)C2`, for which the Potency is 0.794 µM (active).

`CCCn1c(-c2ccc(F)cc2)nc2c(NCCN3CCCCC3)nc(C)nc21`: the Potency result is “inactive”.

Turning to `FC(F)(F)c1ccccc1-c1nc(NCCN2CCOCC2)c2ccccc2n1`, the Potency entry was “inactive”. Then `CN1CCN(c2ncncc2-c2ccc(C(=O)N(C)C)cc2)CC1`, with “inactive”; and `O=c1c(-c2cccs2)nc2cnc(N3CCOCC3)nc2n1Cc1cccs1`, with “inactive”.

In the case of `CCCn1c(C)nc2c(NC3CCCCC3)nc(C)nc21`, the Potency entry was “inactive”.

Regarding `COc1ccc(C(=O)N2CCC3(CC2)CN(Cc2ccc(C#N)cc2)C3)cc1`, the Potency result was “inactive”. Then `C=C[C@@](C)(O)CC[C@@H]1[C@@]2(C)CCCC(C)(C)[C@@H]2CC[C@@]1(C)O`, with “inactive”; and `COc1ccc(NC(=O)N2CC[C@@]3(CCCN(C(=O)c4cnccn4)C3)C2)cc1`, with “inactive”; and `c1cncc(CNc2ncnc3ccc(-c4ccoc4)cc23)c1`, with “inactive”. The result for `O=C(Nc1ccccc1)N1CC2(CCN(C(=O)c3ccncc3)CC2)C1` reads “inactive”. Then `COc1ccc(Oc2ncc3nc(C)c(=O)n(-c4ccccc4)c3n2)cc1`, with “inactive”; and `COCCn1c(=O)cnc2cnc(Nc3cccc(OC)c3)nc21`, with “inactive”; and `Cc1nc(N2CCOCC2)c2nc(-c3ccccc3)n(CCN3CCOCC3)c2n1`, with “inactive”.

For `Cc1cnc(CNc2ncncc2-c2ccccc2C(F)(F)F)cn1`, the Potency result is “inactive”. Then `COc1ccc(-n2c(=O)c(-c3cccs3)nc3cnc(OC)nc32)cc1`, with “inactive”.

On to `COCCn1c(=O)c(-c2ccccc2)nc2cnc(OC)nc21`, for which the Potency entry is “inactive”. Then `Clc1ccccc1-c1ccc2ncnc(N3CCNCC3)c2c1`, with “inactive”. As for `COc1cccc(Cn2c(=O)c(-c3cccs3)nc3cnc(N(C)C)nc32)c1`, the Potency result was “inactive”.

As to `COc1ccccc1CNc1ncnc2ccc(-c3ccccc3CN(C)C)cc12`, the Potency entry is “inactive”. The result for `CCNc1ncc2nc(-c3cn(C)c4ccccc34)c(=O)n(-c3ccccc3)c2n1` reads “inactive”; that for `CN(Cc1ccco1)c1ncnc2ccc(-c3ccccc3Cl)cc12`, “inactive”.

As for `O=C(Nc1cccc(F)c1)N1CCCC2(CCN(S(=O)(=O)c3ccccc3)CC2)C1`, the Potency entry is “inactive”.

Consider `CCCn1c(-c2ccc(F)cc2)nc2c(NC(C)CCCN(CC)CC)nc(C)nc21` (stereo not given), for which the Potency result is “inactive”. In the case of `COCCN(CCOC)c1nc(C)nc2c1nc(-c1ccccc1)n2CCCN1CCCCC1C` (stereo not given), the Potency entry is “inactive”. On to `CN1CCN(c2ncc3nc(-c4cccs4)c(=O)n(-c4ccccc4)c3n2)CC1`, for which the Potency entry is “inactive”. The result for `Cn1cccc1C(=O)N1CCC[C@@]2(CCN(Cc3ccc(C#N)cc3)C2)C1` reads “inactive”; that for `O=C(c1ccco1)N1CCC2(CC1)CN(c1ccccc1)C2`, 15.8 µM (active).

Turning to `COc1cccc(-c2cncnc2N(C)Cc2ccco2)c1`, the Potency result was “inactive”. The result for `Cc1nc(Nc2ccccc2)c2nc(-c3ccccc3)n(CCN3CCOCC3)c2n1` reads “inactive”. Then `CN(C)c1ccc(-c2cc(Nc3ccc(F)cc3)ncn2)cc1`, with “inactive”; and `COc1cccc(Cn2c(=O)c(-c3cc(F)cc(F)c3)nc3cnc(N4CCN(C)CC4)nc32)c1`, with “inactive”.

Regarding `O=C(Oc1ccccc1)N1CCC2(CC1)CCN(c1ccccc1)CC2`, the Potency was 3.16 µM (active). The result for `COc1ccccc1CN1CC[C@@]2(CCCN(C(=O)c3c(C)noc3C)C2)C1` reads “inactive”. Then `CNc1ncncc1-c1ccccc1OC`, with “inactive”; and `CN1CCN(c2nc(-c3ccc(N(C)C)cc3)nc3ccccc23)CC1`, with “inactive”.
